# In all, about 7,900 compounds went through this assay and about 400 (5.1%) showed an effect of 50% or more. The entries come from a sample that favours strong results as a whole.
# Biological target: Parkinson's disease protein 7 (PARK7/DJ1) (human, UniProt Q99497)
# Experiment: primary screen, percent inhibition; read as competition with a fluorescent probe by fluorescence polarization; higher = more effect of the substance
# Settings: 100 µM
# Outline: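 Covalent fragments at 100 μM final were incubated 2 h with 0.2 μM PARK7, then 20 nM probe JYQ-107 added for a further 2 h. Fluorescence polarization read at 480/520 nm; relative FP loss versus reference controls gave remaining enzyme activity.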
# Chain of Parkinson's disease protein 7 (PARK7/DJ1) (Q99497 whole entry, looked up): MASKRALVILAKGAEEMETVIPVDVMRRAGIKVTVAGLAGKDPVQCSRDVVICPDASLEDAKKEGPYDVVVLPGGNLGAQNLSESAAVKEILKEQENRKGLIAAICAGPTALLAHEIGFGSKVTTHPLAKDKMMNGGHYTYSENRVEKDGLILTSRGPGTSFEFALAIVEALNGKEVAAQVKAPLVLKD
row,SMILES,Inhibition %
1,CC1CC1C(=O)N1CCC(S(=O)(=O)F)C1 (centres unmarked),36.5%
2,O=C(CCl)Nc1ccccc1C(=O)Nc1ccc(F)cc1,6.28%
3,CSc1ccc(C(=O)CCl)cc1NC(C)=O,37.7%
4,O=C(CCl)N1c2ccccc2OCC1c1ccccc1 (centres unmarked),28.9%
5,CN(Cc1ccc(Br)cc1)C(=O)CCl,52.8%
6,CC(=O)SCCc1csc(-c2ccccn2)n1,9.81%
7,CC1(C)OB(c2ccc(F)cc2[N+](=O)[O-])OC1(C)C,3.67%
8,O=C(CCl)N(C1CC1)C1CCS(=O)(=O)C1 (centres unmarked),5.73%
9,CS(=O)(=O)Nc1ccc(B(O)O)cc1,9.91%
10,Cn1nccc1C(=O)CCl,15.4%
11,Cc1noc(C)c1C(=O)CCl,13.5%
12,Cn1c(=O)oc2cc(C(=O)CCl)ccc21,0.517%
13,COc1cc(NC(=O)OC(C)(C)C)ccc1B1OC(C)(C)C(C)(C)O1,14.5%
14,COc1ccc(-c2ccncc2)cc1B(O)O,6.7%
15,CC1(C)OB(c2ccc(N)c(F)c2)OC1(C)C,1.59%
16,NC(=O)Cc1ccc(C(=O)CCl)s1,97.4%
17,C=CC(=O)N(C)CC(=O)Nc1cc(C)c(=O)n(C)c1,54.5%
18,C=CC(=O)N1C[C@H](CC)CC[C@H]1C (racemic),10.5%
19,CSc1cc(C(=O)CCl)ccc1NC(C)=O,5.59%

row,SMILES,Inhibition %
1,Cn1cc(NC(=O)CN2CCSC2=O)cn1,71.6%
2,Cc1ccc(S)nn1,28.1%
3,C=CC(=O)NC(C)c1csnn1 (centres unmarked),10%
4,NC(=O)CCc1ccc(C(=O)CCl)cc1,82.5%
5,C=CC(=O)NC1(C)CCC(C)CC1 (centres unmarked),29.1%
6,C=CC(=O)NC1CCCc2c1cnn2C (centres unmarked),6.84%
7,C=CC(=O)N1C[C@]2(C)COC[C@]2(C)C1,9.62%
8,N#Cc1nncn1CC(=O)Nc1ccc(C(F)(F)F)cc1,26.2%
9,O=C(CCl)Nc1ccc2c(c1)oc1ccccc12,62.9%
10,Cc1ccc(Oc2ccc(NC(=O)CCl)cc2)cc1,36.3%
11,NC(=O)C1CCCN(C(=O)CCl)C1 (centres unmarked),35.5%
12,N#Cc1ccncc1C(=O)O,12.3%
13,O=C(CCl)Nc1ccccc1SC(F)F,9.47%
14,O=S(=O)(F)c1ccccc1O,9.92%
15,Cc1cc(C(=O)CCl)c(C)n1-c1ccc2c(c1)OCCO2,63.9%
16,O=C(CCl)Nc1cc(F)cc(F)c1,14.6%
17,COc1cc(C)c(C(C)NC(=O)CCl)cc1OC (centres unmarked),3.84%
18,O=C(CCl)N1c2ccccc2Sc2ccc(Cl)cc21,6.3%
19,Cc1nn(C)c(Cl)c1Cn1c(-c2ccccc2)noc1=O,3.8%
